The campaign covered roughly 39,000 compounds. About 3,300 (8.5%) were called active. The sample holds actives, similar compounds and a random draw of the others, so the mix is not that of the screen.

This test relates to HepG2. In words: cytotoxicity call (relative viability < 0.9). To be noted: 10 µM.
Regarding `C[C@@H]1CN([C@@H](C)CO)C(=O)c2cccc(NC(=O)c3ccncc3)c2O[C@@H]1CN(C)Cc1ccc(-c2ccccc2)cc1`, the cytotoxicity call was “inactive”.

For `C[C@@H]1CCCCO[C@H](CN(C)S(=O)(=O)c2ccc(F)cc2)[C@H](C)CN([C@H](C)CO)C(=O)c2cc(NS(=O)(=O)c3ccc(Cl)cc3)ccc2O1`, the cytotoxicity call was “inactive”.

On to `NCc1ccno1`, for which the cytotoxicity call is “inactive”.

With `C[C@@H]1CN([C@@H](C)CO)C(=O)c2cc(NS(=O)(=O)c3ccccc3)ccc2O[C@@H](C)CCCCO[C@H]1CN(C)C(=O)c1ccccc1`, the cytotoxicity call is “inactive”.

For `Cc1ccc(S(=O)(=O)Nc2ccc3c(c2)C(=O)N([C@H](C)CO)C[C@@H](C)[C@H](CN(C)Cc2ccc4c(c2)OCO4)OCCCC[C@H](C)O3)cc1`, the cytotoxicity call was “active”.

Regarding `C[C@H]1CC(=O)Nc2c1c(N)nn2C`, the cytotoxicity call was “inactive”.

With `COc1ccc(S(=O)(=O)Nc2ccc3c(c2)CC(=O)N([C@H](C)CO)C[C@H](C)[C@H](CN(C)S(=O)(=O)c2ccc(OC)cc2)O3)cc1`, the cytotoxicity call was “inactive”.

Take `C[C@@H]1CN([C@@H](C)CO)S(=O)(=O)c2ccc(Br)cc2O[C@H]1CN(C)Cc1ccc(-c2ccccc2)cc1`: the cytotoxicity call was “inactive”.

Take `C[C@@H]1CN([C@H](C)CO)C(=O)Cc2cc(NC(=O)Nc3ccc(F)cc3)ccc2O[C@@H]1CN(C)Cc1ccc(-c2ccccc2)cc1`: the cytotoxicity call was “inactive”.

`COc1cccc(S(=O)(=O)N(C)C[C@H]2Oc3ncc(-c4cccc(C(=O)N(C)C)c4)cc3C(=O)N([C@H](C)CO)C[C@@H]2C)c1`: the cytotoxicity call was “inactive”.

Turning to `C[C@H]1CCCCO[C@@H](CN(C)Cc2ccc(C(F)(F)F)cc2)[C@@H](C)CN([C@@H](C)CO)C(=O)c2cc(NC(=O)c3ccccc3)ccc2O1`, the cytotoxicity call was “active”.

For the compound `CC(C)NC(=O)Nc1ccc2c(c1)C(=O)N([C@H](C)CO)C[C@H](C)[C@@H](CN(C)Cc1ccc(C(F)(F)F)cc1)OCCCC[C@@H](C)O2`, the cytotoxicity call is “inactive”.

As for `O=C(Cn1cc(COc2ccc(-n3cccc3)cc2)nn1)NS(=O)(=O)c1ccccc1C(F)(F)F`, the cytotoxicity call is “inactive”.

For the compound `Cc1ccc2c(c1)C(=O)C[C@@H](c1ccc(Cl)cc1Cl)O2`, the cytotoxicity call was “inactive”.

As for `O=C(C[C@H]1C[C@@H]2c3cc(NS(=O)(=O)c4ccc(F)cc4)ccc3O[C@@H]2[C@H](CO)O1)N1CCOCC1`, the cytotoxicity call is “inactive”.

Regarding `C[C@@H]1CN([C@@H](C)CO)C(=O)c2cccc(NS(=O)(=O)c3cn(C)cn3)c2O[C@H]1CN(C)C(=O)NC1CCCCC1`, the cytotoxicity call was “inactive”.

For the compound `C[C@@H]1CCCCO[C@H](CN(C)C(=O)Nc2ccc(F)cc2)[C@H](C)CN([C@@H](C)CO)C(=O)c2cc(NC(=O)C3CCCCC3)ccc2O1`, the cytotoxicity call was “inactive”.

Turning to `C[C@@H]1CN([C@H](C)CO)C(=O)Cc2cc(NC(=O)Nc3ccc(C(F)(F)F)cc3)ccc2O[C@@H]1CN(C)Cc1ccccc1`, the cytotoxicity call is “active”.

For `O=C(C[C@@H]1C=C[C@H](NC(=O)C2CC2)[C@H](CO)O1)NCCCN1CCOCC1`, the cytotoxicity call is “inactive”.

Take `NNCCc1ccccc1`: the cytotoxicity call was “inactive”.

Take `C[C@H]1CN([C@@H](C)CO)C(=O)c2cc(NC(=O)Cn3cnnn3)ccc2O[C@H]1CN(C)S(=O)(=O)c1ccc(F)cc1`: the cytotoxicity call is “inactive”.

In the case of `C[C@H](CO)N1C[C@H](C)[C@H](CN(C)S(=O)(=O)c2ccc(F)cc2)Oc2c(NS(=O)(=O)c3ccc(F)cc3)cccc2C1=O`, the cytotoxicity call is “inactive”.

Consider `CC(C)c1nc(N(C)S(C)(=O)=O)nc(-c2ccc(F)cc2)c1C=CC(O)CC(O)CC(=O)[O-].[Ca+2]` (stereo unspecified), for which the cytotoxicity call is “inactive”.

Turning to `CC(C)NC(=O)Nc1ccc2c(c1)CC(=O)N([C@H](C)CO)C[C@H](C)[C@H](CN(C)S(=O)(=O)c1ccc(Cl)cc1)O2`, the cytotoxicity call was “inactive”.

As for `Cc1noc(C)c1NC(=O)Nc1ccc2c(c1)C(=O)N([C@@H](C)CO)C[C@H](C)[C@@H](CN(C)Cc1ccc(Cl)c(Cl)c1)OCCCC[C@H](C)O2`, the cytotoxicity call was “inactive”.

`CC(C)OC[C@H]1Cn2c(nc3c2c(=O)n(C)c(=O)n3C)O1`: the cytotoxicity call is “inactive”.

For the compound `C[C@H]1CN([C@@H](C)CO)C(=O)c2cccc(NS(=O)(=O)c3ccccc3)c2O[C@H]1CN(C)Cc1ccc(-c2ccccc2)cc1`, the cytotoxicity call is “inactive”.

Take `C[C@H](CO)N1C[C@H](C)[C@H](CN(C)S(=O)(=O)c2cccc(F)c2)Oc2ncc(C#Cc3cccc(F)c3)cc2C1=O`: the cytotoxicity call was “inactive”.

For `O=C(C1=C[C@H](c2coc3ccccc3c2=O)C[C@H](OCCCCO)O1)N1CCOCCOCCOCCOCC1`, the cytotoxicity call was “inactive”.

Turning to `C[C@H](CO)N1C[C@H](C)[C@@H](CN(C)CC2CCCCC2)OCCCC[C@H](C)Oc2ccc(NC(=O)Nc3ccc4c(c3)OCO4)cc2C1=O`, the cytotoxicity call was “inactive”.

Regarding `CC(C)NC(=O)Nc1ccc2c(c1)C(=O)N([C@@H](C)CO)C[C@H](C)[C@@H](CN(C)C(=O)Nc1ccc(F)cc1)OCCCC[C@H](C)O2`, the cytotoxicity call is “inactive”.

For the compound `CN(C)CCCOc1nn(Cc2ccccc2)c2ccccc12.Cl`, the cytotoxicity call was “active”.

Regarding `C[C@@H]1CCCCO[C@H](CN(C)CC2CCCCC2)[C@@H](C)CN([C@H](C)CO)C(=O)c2cc(NS(=O)(=O)c3cccs3)ccc2O1`, the cytotoxicity call was “inactive”.

On to `C[C@H](CO)N1C[C@H](C)[C@@H](CN(C)Cc2ccc(-c3ccccc3)cc2)Oc2ccc(NC(=O)Cc3ccccc3)cc2C1=O`, for which the cytotoxicity call is “inactive”.

For `C[C@H]1CN([C@@H](C)CO)C(=O)c2cccc(NC(=O)NC3CCCCC3)c2O[C@@H]1CN(C)C(=O)Nc1ccc(C(F)(F)F)cc1`, the cytotoxicity call is “inactive”.

Take `COc1cccc(NC(=O)N2C[C@H](O)COC[C@@H]3O[C@@H](CC(=O)NCCCN4CCOCC4)CC[C@H]32)c1`: the cytotoxicity call is “inactive”.

Take `C=CCOC(=O)N(C)C[C@@H]1OCCCC[C@H](C)Oc2ccc(NC(=O)Nc3ccccc3)cc2C(=O)N([C@@H](C)CO)C[C@H]1C`: the cytotoxicity call is “inactive”.

In the case of `C[C@@H]1CCCCO[C@H](CN(C)Cc2ccc(C(F)(F)F)cc2)[C@H](C)CN([C@@H](C)CO)C(=O)c2cc(NS(=O)(=O)c3ccc(Cl)cc3)ccc2O1`, the cytotoxicity call is “active”.

As for `Nc1nnc(SCC(=O)N2CCOCC2)[nH]1`, the cytotoxicity call is “inactive”.

For `C[C@H](CO)N1C[C@H](C)[C@@H](CN(C)Cc2ccc(-c3ccccc3)cc2)Oc2ccc(NC(=O)CCC(F)(F)F)cc2CC1=O`, the cytotoxicity call is “inactive”.

Consider `C[C@@H]1CN([C@H](C)CO)C(=O)Cc2cc(NC(=O)Nc3ccc4c(c3)OCO4)ccc2O[C@@H]1CN(C)Cc1ccc(C(F)(F)F)cc1`, for which the cytotoxicity call was “active”.

With `C[C@H]1CN([C@@H](C)CO)C(=O)Cc2cc(NC(=O)Cc3cn(C)c4ccccc34)ccc2O[C@H]1CN(C)Cc1ccc(C(F)(F)F)cc1`, the cytotoxicity call was “active”.

Take `COc1ccc(C[C@H]2c3cc(OC)c(OC)cc3CC[N@+]2(C)CCC(=O)OCCCCCOC(=O)CC[N@+]2(C)CCc3cc(OC)c(OC)cc3[C@@H]2Cc2ccc(OC)c(OC)c2)cc1OC`: the cytotoxicity call is “inactive”.

On to `O=C(C[C@H]1C[C@H]2c3cc(NC(=O)C4CCOCC4)ccc3O[C@H]2[C@@H](CO)O1)NCc1ccc2c(c1)OCO2`, for which the cytotoxicity call is “inactive”.

Turning to `O=c1nc(NCc2cccnc2)cn[nH]1`, the cytotoxicity call was “inactive”.

Regarding `C[C@@H]1CN([C@H](C)CO)C(=O)c2cc(NC(=O)Nc3ccc(C(F)(F)F)cc3)ccc2O[C@@H]1CN(C)Cc1ccc(Cl)c(Cl)c1`, the cytotoxicity call was “active”.
